The test has as its system NCI-H1688. Kind of test: inhibition of cell viability relative to untreated control (fraction); higher = stronger growth inhibition, active = 0.5 or more. The conditions noted are these: 30 µM; 24 h. An outline of the steps:
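Viability of NCI-H1688 small cell lung cancer cells was assessed with Cell Counting Kit-8 by absorbance at 450 nm, in triplicate, after a 24 h exposure to a natural compound library (TargetMol) at 30 µM at 37°C and 5% CO2. The cells had been seeded at 3 × 10^3 cells/well in 96-well plates 24 h before treatment. Inhibition of cell viability is reported as a fraction, derived from viability normalised against untreated cells.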

Counter-ions that a name gives are not always drawn. Values without a mark were called inactive.

This is an account of results in the supplement of paper PMC11634586.

With `Oc1cc(O)cc(/C=C/c2ccc(O)c(O)c2)c1` [Piceatannol], the “inhibition of cell viability” value is 0.164. With `O=C(O)[C@H]1O[C@@H](Oc2cc3oc(-c4ccccc4)cc(=O)c3c(O)c2O)[C@H](O)[C@@H](O)[C@@H]1O` [Baicalin] the figure was -0.127; with `CC(=O)Oc1c(C)c(C)c2c(c1C)CCC(C)(CCC[C@H](C)CCC[C@H](C)CCCC(C)C)O2` (some centres not stated) [Vitamin E Acetate], -0.0362; with `OC1OC[C@@H](O)[C@@H](O)[C@@H]1O` (stereo partly drawn) [D(-)-Arabinose], 0.0239.

As for `CC1(C)CC[C@]2(C(=O)O)CC[C@]3(C)C(=CC[C@@H]4[C@@]5(C)CCC(=O)C(C)(C)[C@@H]5CC[C@]43C)[C@@H]2C1` [Oleanonic Acid], the “inhibition of cell viability” value was 0.342. With `COc1ccc(-c2cc(=O)c3c(O)cc(O)cc3o2)cc1O` [Diosmetin] the figure was 0.314; with `CN1c2ccccc2C(=O)N2CCc3c([nH]c4ccccc34)C21` (stereo in doubt) [Evodiamine], 0.848 (active); with `CCCCCCCCCC[C@H](C(=O)O)[C@]1(C(=O)O)CCC(=O)O1` [Spiculisporic Acid], 0.104. Under `O=C(/C=C/c1ccc(O)c2oc(-c3ccc(O)c(O)c3)cc12)O[C@H](Cc1ccc(O)c(O)c1)C(=O)O` [Salvianolic Acid C] stands 0.0822; under `CCOC(=O)/C=C/c1ccc(O)c(OC)c1` [Ethyl ferulate], -0.0133. Under `COc1ccc(CC(=O)O)cc1OC` [Homoveratrumic acid] stands 0.0253; under `CC(C)=CCC[C@](C)(O)[C@H]1CC[C@]2(C)[C@@H]1[C@H](O)C[C@@H]1[C@@]3(C)CC[C@H](O)C(C)(C)[C@@H]3[C@@H](O[C@@H]3O[C@H](CO)[C@@H](O)[C@H](O)[C@H]3O[C@@H]3O[C@@H](C)[C@H](O)[C@@H](O)[C@H]3O)C[C@]12C` [Ginsenoside Rg2], 0.155. For `C[C@@H]1O[C@@H](O[C@H]2[C@H](Oc3cc(O)c4c(=O)cc(-c5ccc(O)cc5)oc4c3)O[C@H](CO)[C@@H](O)[C@@H]2O)[C@H](O)[C@H](O)[C@H]1O` [Rhoifolin], the “inhibition of cell viability” value was 0.127. Under `CC(C)=CC[C@@H](O)C1=CC(=O)c2c(O)ccc(O)c2C1=O` [Shikonin] stands 0.956 (active); under `C=C1C(=O)[C@]23[C@H](CC[C@@H]1[C@@H]2O)[C@]12CO[C@@]3(O)[C@H](O)[C@H]1C(C)(C)CC[C@@H]2O` [Rubescensin A], 0.984 (active); under `OC[C@H]1O[C@H](O[C@]2(CCl)O[C@H](CCl)[C@@H](O)[C@@H]2O)[C@H](O)[C@@H](O)[C@H]1Cl` [Sucralose], 0.0847. Turning to `CC(C)=CCC/C(C)=C/CC/C(C)=C/CC/C(C)=C/CC1=C(C)C(=O)c2ccccc2C1=O` [Menatetrenone], the “inhibition of cell viability” value was -0.0024.

Regarding `O=C(CCc1ccc(O)cc1)c1c(O)cc(O)cc1O` [Phloretin], the “inhibition of cell viability” value is -0.0149.

For the compound `CC1(C)CC[C@]2(C(=O)O)CC[C@]3(C)C(=CC[C@@H]4[C@@]5(C)CC[C@H](O)[C@@](C)(CO)[C@@H]5CC[C@]43C)[C@@H]2C1` [Hederagenin], the “inhibition of cell viability” value is 0.274.

As for `COC(=O)CC[C@@H](C)[C@H]1CC[C@H]2[C@@H]3[C@H](O)C[C@@H]4C[C@H](O)CC[C@]4(C)[C@H]3C[C@H](O)[C@]12C` [Methyl Cholate], the “inhibition of cell viability” value was 0.013. With `C1CCN2C[C@@H]3C[C@@H](CN4CCCC[C@@H]34)[C@H]2C1` [(-)-Sparteine sulfate pentahydrate] the figure was 0.237. Under `C[C@H]1[C@H](OC(=O)CCC(=O)O)O[C@@H]2O[C@@]3(C)CC[C@H]4[C@H](C)CC[C@@H]1[C@@]24OO3` [Artesunate] stands 0.726 (active).
